TEAD-YAP inh = TEAD-YAP interaction inhibition, primary screen, TEAD-YAP interaction inhibitor project, luminescence, HEK-TIYL cells; TEAD-Gal4/YAP UAS-luciferase luminescence; 640,000 tested, 1.4% active; inhibition, % at 9.12 µM; AID 1259422, 2018; in the data active means inhibition above about 32%;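 further: 0% = median of test compound wells and 100% = reference inhibitor wells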
GPR151 ag = activators of human GPR151, primary screen, cell-based, PathHunter beta-arrestin, luminescence | activation, % at 11.2 µM | G-protein coupled receptor 151 (Homo sapiens), Q8TDV0 | PathHunter beta-arrestin GPR151 cells | 650,000 tested, 1% active; in the data active means activation above about 4.9%;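 further: 0% = median of compound wells and 100% = cells with positive control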
FBW7 activator = FBW7 E3 ligase activators, primary screen, biochemical, AlphaScreen, human; AlphaScreen FBW7–phospho-cyclin E peptide binding, activator screen; normalized activity (activation), % at 26.1 µM; 650,000 tested, 0.13% active; AID 1259310, 2017; in the data active means normalized activity above about 1.9%;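 further: purified mutant Fbw7 with reduced substrate affinity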
MITF primary = MITF inhibitors, primary screen, biochemical, AlphaScreen, human; 650,000 tested, 0.91% active; Microphthalmia-associated transcription factor (Homo sapiens), O75030; AID 1259374, 2018; inhibition, % at 2.6 µM; AlphaScreen MITF homodimerization, bead proximity signal; in the data active means inhibition above about 50%;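 further: 0% = vehicle wells with protein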
Target sequence (O75030 whole entry, looked up): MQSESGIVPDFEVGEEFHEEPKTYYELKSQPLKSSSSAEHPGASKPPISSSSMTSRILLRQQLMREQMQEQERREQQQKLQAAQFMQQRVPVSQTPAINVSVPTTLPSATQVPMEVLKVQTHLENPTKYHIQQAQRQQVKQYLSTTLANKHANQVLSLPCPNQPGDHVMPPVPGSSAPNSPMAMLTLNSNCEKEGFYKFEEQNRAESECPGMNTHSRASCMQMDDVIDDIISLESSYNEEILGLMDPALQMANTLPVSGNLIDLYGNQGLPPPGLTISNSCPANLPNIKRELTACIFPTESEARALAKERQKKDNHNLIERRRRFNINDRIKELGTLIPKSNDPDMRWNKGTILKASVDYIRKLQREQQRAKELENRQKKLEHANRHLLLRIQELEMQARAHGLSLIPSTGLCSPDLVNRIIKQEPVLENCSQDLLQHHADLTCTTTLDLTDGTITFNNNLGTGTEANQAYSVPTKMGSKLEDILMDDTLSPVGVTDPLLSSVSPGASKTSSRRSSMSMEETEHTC
GPR151 conf act = GPR151 activators, triplicate retest, confirmation, cell-based, PathHunter beta-arrestin, luminescence. AID 1508609, 2020. activation, % at 11.2 µM. 6,700 tested, under 10 active. shares compounds with GPR151 ag. GPR151 PathHunter beta-arrestin cells, 90 min; % of EA-reagent control over plate median;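 active means mean percent activation across replicates above the confirmation screen cutoff of 4.91%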
GPR119 counter = GPR119 activators in beta-arrestin cells, counter-screen for GPR151 activator project, cell-based, PathHunter beta-arrestin, luminescence, triplicate. shares compounds with GPR151 ag. 90 min; 0 = compound-well median, 100 = enzyme-acceptor control. activation, % at 11.2 µM. 6,700 tested, 0.3% active. AID 1508611, 2020;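 active means mean percent activation in the counterscreen above 29.09%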;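 further: counterscreen on off-target GPR119 to flag nonselective hits from the GPR151 activator screen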
Active calls of the source: *; / = no result shown; ! = a repeat was not active. Rows were chosen to be rich in hits. Some 3.4% of all compounds tested hit in one or more screens of this group.

SMILES	TEAD-YAP inh	GPR151 ag	FBW7 activator	MITF primary	GPR151 conf act	GPR119 counter
COc1ccc(Cn2nnnc2CN(CCCO)Cc2cc3cc(C)ccc3[nH]c2=O)cc1	6.9	6.7*	-0.1	12.9	-1.3	-14.4
O=C(NCCO)c1cccc(N2CCCC2CO)n1 (stereo unspecified)	3.7	-1.0	0.3	12.2	/	/
COCCCNC(=O)CCCc1ccc(OC)c(C)c1	8.3	12.6*	-0.4	-0.3	-0.1	-5.7
C=CC[C@@H]1C=C[C@H](O/N=C(\C)CCN2CCCCc3nc(C)c(C)cc32)[C@@H](CO)O1	/	0.1	0.0	-12.7	/	/
CN(C)S(=O)(=O)c1ccc(C(=O)CSc2n[nH]c(N)n2)cc1	-30.9	9.6*	0.0	0.5	0.1	2.9
CCc1c(C(=O)Nc2ccc(C)c(F)c2)[nH]c(C)c1C(C)=O	-11.5	11.7*	0.0	2.3	-0.6	-8.2
N#CC1=C(N)Oc2c(oc(CO)cc2=O)C12C(=O)Nc1ccc([N+](=O)[O-])cc12 (stereo unspecified)	6.9	2.1	-0.3	-3.8	/	/
COCCNC(=O)CN(C(=O)CCC(=O)Nc1nccs1)c1ccc2c(c1)OCO2	0.9	7.3*	0.1	-4.1	0.6	11.4
CSC(=N)N	4.8	11.0*!	0.2	-1.0	-0.7	4.2
CCOc1ccc(/C(O)=C2/C(=O)C(=O)N(CCCN(C)C)C2c2ccc(N(C)C)cc2)cc1C (stereo unspecified)	-7.5	-1.1	-0.5	-0.9	/	/
CC(Oc1ccc(C(C)(C)C)cc1)C(=O)NC1CCS(=O)(=O)C1 (stereo unspecified)	2.5	5.2*	-0.1	-13.2	-0.5	-7.3
CCOc1ccc(C(C)NC(=O)c2ccc(OC)cc2)cc1 (stereo unspecified)	5.4	6.2*	0.0	13.6	0.9	10.3
COCCOC(=O)c1[nH]c2c(c1C)C(=O)CC(c1ccc(OC)c(OC)c1)C2 (stereo unspecified)	26.8	0.0	0.0	8.2	/	/
CC(C)NC(=O)CN1C(=O)COc2ccc(C(C)(C)C)cc21	-4.7	5.8*	-0.1	1.1	0.4	8.2
CC(NC(=O)CCl)c1ccc2c(c1)CCCC2 (stereo unspecified)	18.2	1.9	0.0	-4.9	/	/
COc1ccc(Cl)cc1NC(=O)c1cnn2c1NC(c1ccc(OC)c(OC)c1)CC2C(F)(F)F (stereo unspecified)	-17.8	8.6*	0.0	3.3	0.8	8.6
CN1CCOc2cc(S(=O)(=O)Nc3ccccc3F)ccc21	3.1	15.9*	-0.1	-1.0	0.4	4.7
CCOc1ccccc1NC(=O)c1cc(S(=O)(=O)NCCC2=CCCCC2)ccc1F	2.2	0.6	0.0	9.2	/	/
O=S(=O)(Nc1cccc2cn[nH]c12)c1ccc(F)cc1	3.7	-1.1	-0.2	-20.8	/	/
O=C(Cn1cnc2ccccc21)N1CCC(Cn2cccn2)CC1	12.4	-1.6	0.0	-7.3	/	/
O=C(c1ccccc1)N1CCN(c2nc3ccccc3s2)CC1	-19.7	0.3	-0.1	2.2	/	/
COCCCNC(=O)/C(C#N)=C/c1c(Oc2ccc(Cl)cc2)nc2ccccn2c1=O	-17.9	-6.4	0.0	-5.0	/	/
CC(C)C12CN3CC(C(C)C)(CN(C1)C3c1ccccc1Cl)C2=O (stereo unspecified)	-6.2	-0.1	-0.1	4.1	/	/
C=CCc1cc2c(C)cc(=O)oc2c(I)c1O	-14.8	7.1*	0.5	14.1	1.1	6.4
NC(=O)c1nn2c(c1Br)NC(c1ccccc1)CC2C(F)(F)F (stereo unspecified)	2.4	-1.0	0.2	-10.7	/	/
SMILES	TEAD-YAP inh	GPR151 ag	FBW7 activator	MITF primary	GPR151 conf act	GPR119 counter
O=C(O)c1nn2c(c1Br)NC(c1ccccc1)CC2C(F)(F)F (stereo unspecified)	-3.8	7.2*	0.0	0.0	-0.4	11.1
O/C(=C\c1nc2ccccc2nc1/C=C(\O)c1ccccc1)c1ccccc1	-30.5	-0.7	0.0	7.8	/	/
O=C(c1ccco1)N1CCN(c2ccc([N+](=O)[O-])c3nonc23)CC1	-8.4	-0.7	-0.1	-3.4	/	/
O=C(NCC1CCCN(Cc2cnc(N3CCCC3)s2)C1)c1cccnc1 (stereo unspecified)	8.3	-1.4	0.1	-15.4	/	/
O=c1c2sccc2nc(SCc2ccc(Cl)cc2)n1-c1ccccc1	-1.0	-1.6	0.6	2.1	/	/
COc1ccc(N2C(=O)NC3CC2(C)Oc2c(OC)cccc23)c(OC)c1 (stereo unspecified)	12.3	6.7*	-0.1	7.3	2.1	11.3
CCOC(=O)C1=C(C)Nc2nnnn2C1c1cccc(O)c1 (stereo unspecified)	1.1	12.9*	-0.2	-0.5	-0.8	1.9
c1ccc(CN2CCC(Nc3nc(-c4ccccc4)nc4c3ncn4-c3ccccc3)CC2)cc1	1.3	-1.0	0.0	12.2	/	/
CCCOC(=O)c1ccc(OCC(O)CN(CCO)CCO)cc1 (stereo unspecified)	-6.7	5.1*	0.1	-0.5	-0.5	0.8
O=C(NNC1=NCCC1)c1ccc(Br)cc1	-4.5	0.3	-0.1	4.8	/	/
COc1ccc(CNC(=O)CSc2nc3cc(OC)c(OC)cc3cc2C#N)cc1	-18.3	1.4	0.1	-5.6	/	/
O=c1c(O)c(-c2ccc(O)c(O)c2)oc2cc(O)ccc12	-23.8	-2.1	-0.3	23.3	/	/
CC(C)c1ccc(NC(=O)CN(C)S(=O)(=O)c2ccc3c(c2)CCC(=O)N3)cc1	-11.2	0.8	0.0	-9.0	/	/
COc1ccc(NC(=O)NCc2ccncc2)cc1	-4.2	2.5	-0.1	-4.4	/	/
O=c1c2nnn(-c3ccc(F)cc3)c2ncn1Cc1ccc(Br)cc1	-5.3	-1.3	0.1	4.5	/	/
Cc1ccc(NC(=O)C2CC(=O)N(c3ccc(F)cc3)C2)c(C)c1 (stereo unspecified)	8.1	18.8*	0.1	3.1	-0.1	13.4
O=C(CCc1nnc2n(Cc3ccc(F)cc3)c(=O)c3ccccc3n12)Nc1ccccc1	-3.3	-0.8	0.1	3.6	/	/
CCCCCOC(=O)C1=C(C)N(C)C(=O)NC1c1ccccc1Cl (stereo unspecified)	1.5	5.0*	-0.1	-3.2	0.9	11.8
CC(C)CCNC(=O)C1CCC(=O)N1C(C)C (stereo unspecified)	-5.9	5.2*	-0.1	8.2	0.5	3.8
O=[N+]([O-])c1cc(S(=O)(=O)N2CCOCC2)ccc1NN=C1C2CC3CC(C2)CC1C3	-3.2	5.0*	0.0	2.0	0.9	1.7
c1nc(NCCN2CCOCC2)c2c3c(sc2n1)CCCC3	-5.9	0.9	-0.2	-3.6	/	/
O=C(Nc1ccccc1N(C(=O)C1CC1)S(=O)(=O)c1cccs1)C1CC1	2.6	5.0*	-0.1	2.8	-0.1	15.4
O=C(CSc1ncnc2sc3c(c12)CCCC3)c1ccc(Cl)s1	-12.7	1.4	-0.1	-15.2	/	/
CCC(CC)CN1CCc2nnc(CCNC(=O)COc3ccccc3)n2CC1	3.0	5.1*	0.8	14.7	0.9	6.7

Compound activity as filed in PubChem.
